About 7,900 targets were measured; listed, in parts, are those with a hit and a random draw of the rest. About 0.6% of all pairs of compound and target were hits.
Tests used:
Assay in all cases: log2 fold change, soluble protein after heating vs DMSO (PISA); higher = thermal stabilisation; K562 cells, 10 uM, 30 min; active = over 0.2 and 3.5 SD of the protein, either way, in both replicates (recomputed)
[1] = compound: COC1=CC=C(C=C1)CN2C=CC3=C2C=C(C=C3)C(=O)NO
Outline: (§1)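 K562 cells at 2×10^6 cells/mL were treated for 30 min with 10 μM compound, and aliquots were heated for 3 min over 48°C-58°C before pooling. Extraction used PBS with 0.5% NP-40 at 4°C, and soluble protein was the supernatant after 21,000xg for 90 min, measured by TMTpro 16plex LC-MS/MS with channel sums equalised. Thermal stability values, relative to control samples and from duplicates, are log2 fold changes.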

filanesib = compound: CON(C)C(=O)N1N=C(c2cc(F)ccc2F)S[C@@]1(CCCN)c1ccccc1 [filanesib]
Outline: as §1

zotarolimus = compound: CO[C@H]1C[C@@H]2CC[C@@H](C)[C@@](O)(O2)C(=O)C(=O)N2CCCC[C@H]2C(=O)O[C@H]([C@H](C)C[C@@H]2CC[C@H](n3cnnn3)[C@H](OC)C2)CC(=O)[C@H](C)/C=C(\C)[C@@H](O)[C@@H](OC)C(=O)[C@H](C)C[C@H](C)/C=C/C=C/C=C/1C [zotarolimus]
Outline: as §1

idasanutlin = compound: COc1cc(C(=O)O)ccc1NC(=O)[C@@H]1N[C@@H](CC(C)(C)C)[C@](C#N)(c2ccc(Cl)cc2F)[C@H]1c1cccc(Cl)c1F [idasanutlin]
Outline: as §1

alisertib = compound: COc1cc(Nc2ncc3c(n2)-c2ccc(Cl)cc2C(c2c(F)cccc2OC)=NC3)ccc1C(=O)O [alisertib]
Outline: as §1

[2] = compound: COc1cc2nc(-c3cc(F)ccc3O)nc(N[C@@H]3CNC[C@H]3C(C)(C)O)c2cc1OC
Outline: as §1

gefitinib = compound: COc1cc2ncnc(Nc3ccc(F)c(Cl)c3)c2cc1OCCCN1CCOCC1 [gefitinib]
Outline: as §1

[3] = compound: COc1cccc2cc(-c3nc([C@H]4CC[C@H](C(=O)O)CC4)n4ncnc(N)c34)[nH]c12
Outline: as §1

lapatinib = compound: CS(=O)(=O)CCNCc1ccc(-c2ccc3ncnc(Nc4ccc(OCc5cccc(F)c5)c(Cl)c4)c3c2)o1 [lapatinib]
Outline: as §1

pictilisib = compound: CS(=O)(=O)N1CCN(Cc2cc3nc(-c4cccc5[nH]ncc45)nc(N4CCOCC4)c3s2)CC1 [pictilisib]
Outline: as §1

[4] = compound: CS(=O)(=O)c1ccc(-c2cnc(N)c(C(=O)Nc3ccccc3)n2)cc1
Outline: as §1

crizotinib = compound: C[C@@H](Oc1cc(-c2cnn(C3CCNCC3)c2)cnc1N)c1c(Cl)ccc(F)c1Cl [crizotinib]
Outline: as §1

[5] = compound: C[C@@H]1COCCN1C2=NC(=NC(=C2)C3(CC3)S(=O)(=O)C)C4=C5C=CNC5=CC=C4
Outline: as §1

[6] = compound: C[C@H](C1=CC=C(C=C1)C(=O)NC2=C3C=CNC3=NC=C2)N
Outline: as §1

duvelisib = compound: C[C@H](Nc1ncnc2nc[nH]c12)c1cc2cccc(Cl)c2c(=O)n1-c1ccccc1 [duvelisib]
Outline: as §1

gandotinib = compound: Cc1cc(Nc2cc(CN3CCOCC3)c3nc(C)c(Cc4ccc(Cl)cc4F)n3n2)n[nH]1 [gandotinib]
Outline: as §1

tozasertib = compound: Cc1cc(Nc2cc(N3CCN(C)CC3)nc(Sc3ccc(NC(=O)C4CC4)cc3)n2)n[nH]1 [tozasertib]
Outline: as §1

[7] = compound: Cc1cc(SCc2sc(-c3ccc(C(F)(F)F)cc3)nc2C)ccc1OCC(=O)O
Outline: as §1

ispinesib = compound: Cc1ccc(C(=O)N(CCCN)[C@@H](c2nc3cc(Cl)ccc3c(=O)n2Cc2ccccc2)C(C)C)cc1 [ispinesib]
Outline: as §1

doramapimod = compound: Cc1ccc(-n2nc(C(C)(C)C)cc2NC(=O)Nc2ccc(OCCN3CCOCC3)c3ccccc23)cc1 [doramapimod]
Outline: as §1

Measured: log2 fold change

MAPK14 isoform 2 (UniProt Q16539)
Sequence of UniProt Q16539 (Q16539 whole entry, looked up): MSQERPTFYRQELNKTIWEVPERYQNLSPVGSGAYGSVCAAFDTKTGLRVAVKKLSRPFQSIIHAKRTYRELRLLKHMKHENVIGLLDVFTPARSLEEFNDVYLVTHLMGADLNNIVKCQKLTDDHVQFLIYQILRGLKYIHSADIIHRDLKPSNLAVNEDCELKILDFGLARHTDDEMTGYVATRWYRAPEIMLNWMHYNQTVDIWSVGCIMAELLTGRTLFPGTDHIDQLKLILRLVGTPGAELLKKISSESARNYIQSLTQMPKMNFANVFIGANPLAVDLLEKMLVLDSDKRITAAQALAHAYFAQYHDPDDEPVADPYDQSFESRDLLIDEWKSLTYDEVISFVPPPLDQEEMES
inactive: [1] 0 | filanesib 0.016 | zotarolimus -0.033 | idasanutlin -0.018 | alisertib -0.058 | [2] -0.005 | gefitinib 0.811 | [3] 0.319 | lapatinib -0.034 | pictilisib -0.114 | [4] 0.087 | crizotinib -0.062 | [5] -0.018 | [6] -0.013 | duvelisib -0.072 | gandotinib -0.022 | tozasertib 0.031 | [7] 0.017 | ispinesib -0.038

L2HGDH (UniProt Q9H9P8)
inactive: [1] 0.096 | filanesib -0.121 | zotarolimus 0.07 | idasanutlin -0.037 | alisertib -0.019 | [2] -0.034 | gefitinib -0.01 | [3] 0.041 | lapatinib -0.069 | pictilisib 0.115 | [4] 0.04 | crizotinib -0.081 | [5] 0.124 | [6] -0.025 | duvelisib 0.063 | gandotinib 0.024 | tozasertib -0.082 | [7] 0.039 | doramapimod -0.02 | ispinesib -0.083

KHDRBS1 (UniProt Q07666)
Sequence of UniProt Q07666 (Q07666 whole entry, looked up): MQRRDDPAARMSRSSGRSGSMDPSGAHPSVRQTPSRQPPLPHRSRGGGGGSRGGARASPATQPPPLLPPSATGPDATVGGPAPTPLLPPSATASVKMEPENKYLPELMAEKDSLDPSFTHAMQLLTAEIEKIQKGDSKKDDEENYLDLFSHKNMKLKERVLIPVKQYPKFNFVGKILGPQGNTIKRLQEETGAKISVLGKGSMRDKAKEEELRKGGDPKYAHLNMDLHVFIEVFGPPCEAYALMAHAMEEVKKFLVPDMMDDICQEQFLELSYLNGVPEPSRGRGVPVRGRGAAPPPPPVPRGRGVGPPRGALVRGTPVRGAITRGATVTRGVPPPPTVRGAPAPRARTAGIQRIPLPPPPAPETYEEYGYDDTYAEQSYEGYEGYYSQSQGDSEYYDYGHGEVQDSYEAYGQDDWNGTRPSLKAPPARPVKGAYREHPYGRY
inactive: [1] 0.06 | filanesib 0.041 | zotarolimus -0.012 | idasanutlin 0.002 | alisertib 0.014 | [2] 0.129 | gefitinib 0.026 | [3] 0.008 | lapatinib -0.072 | pictilisib -0.072 | [4] -0.091 | crizotinib -0.02 | [5] -0.06 | [6] -0.019 | duvelisib -0.017 | gandotinib 0.07 | tozasertib -0.015 | [7] 0.038 | doramapimod -0.027 | ispinesib 0.011

INTS7 (UniProt Q9NVH2)
inactive: [1] 0.05 | filanesib -0.022 | zotarolimus -0.007 | idasanutlin -0.052 | alisertib -0.029 | [2] 0.05 | gefitinib -0.052 | [3] -0.012 | lapatinib -0.015 | pictilisib 0.148 | [4] 0.009 | crizotinib -0.133 | [5] -0.053 | [6] -0.054 | duvelisib 0 | gandotinib 0.211 | tozasertib 0.008 | [7] 0.014 | doramapimod -0.091 | ispinesib -0.036

MAP4K5 (UniProt Q9Y4K4)
inactive: [1] 0.01 | filanesib -0.083 | zotarolimus 0.021 | idasanutlin 0.067 | alisertib 0.134 | [2] 0.224 | gefitinib -0.011 | [3] 0.011 | lapatinib 0.15 | pictilisib 0.012 | [4] 0.019 | [5] 0.072 | [6] 0.24 | gandotinib -0.067 | tozasertib -0.088 | doramapimod -0.064 | ispinesib -0.045

KCTD2 (UniProt Q14681)
Sequence of UniProt Q14681 (Q14681 whole entry, looked up): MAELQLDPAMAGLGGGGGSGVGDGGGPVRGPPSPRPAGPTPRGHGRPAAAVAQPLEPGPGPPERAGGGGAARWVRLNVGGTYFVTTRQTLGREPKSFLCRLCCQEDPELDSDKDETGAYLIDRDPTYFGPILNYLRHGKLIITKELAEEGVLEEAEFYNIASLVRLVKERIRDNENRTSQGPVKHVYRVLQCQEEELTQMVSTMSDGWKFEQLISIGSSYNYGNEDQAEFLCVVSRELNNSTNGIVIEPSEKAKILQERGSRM
inactive: [1] 0.068 | filanesib 0.154 | zotarolimus -0.148 | idasanutlin 0.116 | alisertib -0.012 | [2] 0.402 | gefitinib 0.025 | [3] 0.154 | lapatinib -0.413 | pictilisib 0.426 | [4] 0.178 | crizotinib 0.02 | [5] -0.047 | [6] 0.511 | duvelisib 0.211 | gandotinib 0.355 | tozasertib -0.116 | [7] -0.281 | doramapimod 0.089 | ispinesib 0.026

MFF (UniProt Q9GZY8)
inactive: [1] 0.038 | filanesib 0.075 | zotarolimus -0.022 | idasanutlin 0.053 | alisertib 0.024 | [2] -0.141 | gefitinib 0.012 | [3] 0.128 | lapatinib -0.061 | pictilisib 0.103 | [4] -0.03 | crizotinib -0.051 | [5] -0.052 | [6] -0.023 | duvelisib 0.005 | gandotinib -0.036 | tozasertib -0.053 | [7] -0.085 | doramapimod -0.018 | ispinesib -0.088

MAGI1 (UniProt Q96QZ7)
Sequence of UniProt Q96QZ7 (Q96QZ7 whole entry, looked up): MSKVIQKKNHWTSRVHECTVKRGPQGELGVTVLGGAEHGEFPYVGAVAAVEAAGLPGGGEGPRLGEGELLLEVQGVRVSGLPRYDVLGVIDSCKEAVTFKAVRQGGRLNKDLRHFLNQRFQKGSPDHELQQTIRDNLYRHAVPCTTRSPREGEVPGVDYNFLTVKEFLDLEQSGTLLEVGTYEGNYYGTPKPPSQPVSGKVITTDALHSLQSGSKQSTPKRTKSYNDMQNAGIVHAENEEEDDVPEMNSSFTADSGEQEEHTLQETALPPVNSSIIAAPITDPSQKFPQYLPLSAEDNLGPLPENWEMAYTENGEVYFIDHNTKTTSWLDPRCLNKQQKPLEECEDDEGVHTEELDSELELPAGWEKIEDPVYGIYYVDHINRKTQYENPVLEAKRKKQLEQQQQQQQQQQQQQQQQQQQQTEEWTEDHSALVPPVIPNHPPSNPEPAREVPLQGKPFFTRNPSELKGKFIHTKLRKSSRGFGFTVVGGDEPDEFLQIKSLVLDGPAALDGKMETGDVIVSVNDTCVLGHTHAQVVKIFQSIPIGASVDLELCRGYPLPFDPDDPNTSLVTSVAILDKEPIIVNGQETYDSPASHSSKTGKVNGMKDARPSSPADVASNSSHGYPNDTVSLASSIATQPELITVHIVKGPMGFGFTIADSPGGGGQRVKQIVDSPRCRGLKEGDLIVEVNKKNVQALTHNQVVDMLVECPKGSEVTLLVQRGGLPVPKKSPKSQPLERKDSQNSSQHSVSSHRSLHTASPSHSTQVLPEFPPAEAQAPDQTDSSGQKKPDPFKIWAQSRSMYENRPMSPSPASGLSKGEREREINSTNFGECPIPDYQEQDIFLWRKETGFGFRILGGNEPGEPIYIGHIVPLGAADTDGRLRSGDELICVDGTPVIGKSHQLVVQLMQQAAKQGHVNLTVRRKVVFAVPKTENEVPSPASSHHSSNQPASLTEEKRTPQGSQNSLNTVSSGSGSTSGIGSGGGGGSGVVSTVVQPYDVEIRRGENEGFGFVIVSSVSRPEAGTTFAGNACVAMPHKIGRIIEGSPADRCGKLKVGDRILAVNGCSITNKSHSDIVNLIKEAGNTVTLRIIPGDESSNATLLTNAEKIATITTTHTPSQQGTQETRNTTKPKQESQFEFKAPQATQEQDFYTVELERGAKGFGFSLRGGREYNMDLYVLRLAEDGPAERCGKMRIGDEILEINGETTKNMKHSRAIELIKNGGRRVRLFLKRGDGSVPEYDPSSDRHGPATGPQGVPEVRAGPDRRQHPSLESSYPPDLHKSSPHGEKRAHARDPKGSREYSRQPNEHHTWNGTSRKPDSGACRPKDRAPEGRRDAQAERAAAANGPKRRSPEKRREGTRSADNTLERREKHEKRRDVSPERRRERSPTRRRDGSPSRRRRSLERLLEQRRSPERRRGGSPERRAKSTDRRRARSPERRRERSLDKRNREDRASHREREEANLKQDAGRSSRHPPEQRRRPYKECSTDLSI
inactive: [1] -0.031 | filanesib 0.053 | zotarolimus -0.044 | idasanutlin 0.084 | alisertib -0.01 | [2] 0.005 | gefitinib 0.042 | [3] -0.012 | lapatinib 0.01 | pictilisib 0.053 | [4] -0.006 | crizotinib -0.003 | [5] -0.053 | [6] 0.032 | duvelisib -0.013 | gandotinib 0.003 | tozasertib -0.03 | [7] 0.046 | doramapimod 0.024 | ispinesib -0.042

MED1 (UniProt Q15648)
inactive: [1] -0.051 | filanesib 0.116 | zotarolimus 0.042 | idasanutlin 0.056 | alisertib -0.056 | [2] -0.063 | gefitinib -0.039 | [3] 0.016 | lapatinib 0.114 | pictilisib 0.077 | [4] 0.011 | crizotinib 0.014 | [5] 0.043 | [6] 0.04 | duvelisib -0.044 | gandotinib -0.025 | tozasertib -0.031 | [7] -0.05 | doramapimod 0.11 | ispinesib -0.078

MED25 isoform 3 (UniProt Q71SY5)
Sequence of UniProt Q71SY5 (Q71SY5 whole entry, looked up): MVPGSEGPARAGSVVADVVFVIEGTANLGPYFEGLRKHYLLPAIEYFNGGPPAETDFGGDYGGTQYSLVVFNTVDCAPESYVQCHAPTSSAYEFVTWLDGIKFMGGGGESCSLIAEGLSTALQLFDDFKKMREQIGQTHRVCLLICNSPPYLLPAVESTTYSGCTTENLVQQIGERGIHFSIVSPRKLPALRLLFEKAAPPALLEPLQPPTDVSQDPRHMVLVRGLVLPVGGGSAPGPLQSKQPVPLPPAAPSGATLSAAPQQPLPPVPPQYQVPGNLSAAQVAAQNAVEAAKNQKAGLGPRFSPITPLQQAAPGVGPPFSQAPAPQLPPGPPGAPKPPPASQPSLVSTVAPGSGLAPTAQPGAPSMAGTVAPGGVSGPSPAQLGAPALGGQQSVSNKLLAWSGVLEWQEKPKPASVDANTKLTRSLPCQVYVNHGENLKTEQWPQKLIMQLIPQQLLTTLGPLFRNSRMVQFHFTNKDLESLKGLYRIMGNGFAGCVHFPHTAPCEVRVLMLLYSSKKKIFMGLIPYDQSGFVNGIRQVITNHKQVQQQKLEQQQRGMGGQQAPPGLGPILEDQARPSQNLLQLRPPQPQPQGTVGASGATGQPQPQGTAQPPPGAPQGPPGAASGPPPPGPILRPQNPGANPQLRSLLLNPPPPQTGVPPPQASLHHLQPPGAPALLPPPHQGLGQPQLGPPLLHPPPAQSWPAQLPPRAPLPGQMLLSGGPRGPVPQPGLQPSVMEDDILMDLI
inactive: [1] -0.015 | filanesib -0.018 | zotarolimus 0.136 | idasanutlin 0.004 | alisertib 0.048 | [2] -0.01 | gefitinib 0.093 | [3] -0.285 | lapatinib -0.03 | pictilisib 0.103 | [4] 0.061 | crizotinib 0.021 | [6] 0 | duvelisib 0.061 | gandotinib 0.19 | tozasertib 0.136 | [7] 0.162 | doramapimod 0.085 | ispinesib -0.018

IK (UniProt Q13123)
Sequence of UniProt Q13123 (Q13123 whole entry, looked up): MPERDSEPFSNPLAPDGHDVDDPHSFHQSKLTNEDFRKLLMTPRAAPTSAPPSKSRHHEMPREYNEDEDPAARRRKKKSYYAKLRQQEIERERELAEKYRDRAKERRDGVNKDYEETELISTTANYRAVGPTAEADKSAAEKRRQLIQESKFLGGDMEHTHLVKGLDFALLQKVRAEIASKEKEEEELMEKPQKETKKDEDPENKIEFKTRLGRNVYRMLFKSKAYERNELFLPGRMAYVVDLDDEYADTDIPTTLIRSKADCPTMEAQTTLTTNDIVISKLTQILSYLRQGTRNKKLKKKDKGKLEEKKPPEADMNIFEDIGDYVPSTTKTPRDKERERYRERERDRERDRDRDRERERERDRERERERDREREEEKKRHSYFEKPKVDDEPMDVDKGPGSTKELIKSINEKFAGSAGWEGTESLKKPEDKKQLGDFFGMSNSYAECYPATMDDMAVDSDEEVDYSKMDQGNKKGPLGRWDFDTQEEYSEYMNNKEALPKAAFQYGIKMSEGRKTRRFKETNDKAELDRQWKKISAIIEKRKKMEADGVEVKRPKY
inactive: [1] 0.056 | filanesib 0.156 | zotarolimus 0.007 | idasanutlin 0.102 | alisertib -0.044 | [2] 0.07 | gefitinib 0.027 | [3] -0.096 | lapatinib -0.008 | pictilisib -0.035 | [4] -0.041 | crizotinib 0.021 | [5] -0.037 | [6] 0.186 | duvelisib 0.034 | gandotinib 0.022 | tozasertib 0.05 | [7] -0.007 | doramapimod 0.016 | ispinesib 0.065

KLC2 (UniProt Q9H0B6)
inactive: [1] 0.06 | filanesib -0.038 | zotarolimus -0.028 | idasanutlin -0.065 | alisertib -0.047 | [2] -0.133 | gefitinib 0.017 | [3] 0 | lapatinib -0.005 | pictilisib 0.083 | [4] 0.012 | crizotinib -0.131 | [5] 0.008 | [6] -0.007 | duvelisib 0.059 | gandotinib -0.079 | tozasertib -0.004 | [7] 0.047 | doramapimod -0.002 | ispinesib -0.062

ILKAP (UniProt Q9H0C8)
Sequence of UniProt Q9H0C8 (Q9H0C8 whole entry, looked up): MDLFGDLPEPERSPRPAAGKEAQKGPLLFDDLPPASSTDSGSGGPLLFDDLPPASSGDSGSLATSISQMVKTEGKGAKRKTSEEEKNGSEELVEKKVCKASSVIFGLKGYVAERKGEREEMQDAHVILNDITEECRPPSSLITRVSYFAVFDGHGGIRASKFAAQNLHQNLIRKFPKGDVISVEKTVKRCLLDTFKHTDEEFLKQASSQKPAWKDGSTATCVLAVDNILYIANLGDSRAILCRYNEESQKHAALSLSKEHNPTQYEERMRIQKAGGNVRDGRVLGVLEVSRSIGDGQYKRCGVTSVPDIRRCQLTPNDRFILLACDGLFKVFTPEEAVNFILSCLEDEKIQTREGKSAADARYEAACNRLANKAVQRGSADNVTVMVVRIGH
inactive: [1] 0 | filanesib -0.016 | zotarolimus 0.03 | idasanutlin -0.06 | alisertib -0.13 | [2] 0.113 | gefitinib 0.032 | [3] -0.056 | lapatinib -0.029 | pictilisib -0.035 | [4] 0.008 | crizotinib 0.064 | [5] 0.174 | [6] -0.054 | duvelisib 0.041 | gandotinib -0.061 | tozasertib 0 | [7] 0.085 | doramapimod -0.055 | ispinesib 0.05

LSR (UniProt Q86X29)
Sequence of UniProt Q86X29 (Q86X29 whole entry, looked up): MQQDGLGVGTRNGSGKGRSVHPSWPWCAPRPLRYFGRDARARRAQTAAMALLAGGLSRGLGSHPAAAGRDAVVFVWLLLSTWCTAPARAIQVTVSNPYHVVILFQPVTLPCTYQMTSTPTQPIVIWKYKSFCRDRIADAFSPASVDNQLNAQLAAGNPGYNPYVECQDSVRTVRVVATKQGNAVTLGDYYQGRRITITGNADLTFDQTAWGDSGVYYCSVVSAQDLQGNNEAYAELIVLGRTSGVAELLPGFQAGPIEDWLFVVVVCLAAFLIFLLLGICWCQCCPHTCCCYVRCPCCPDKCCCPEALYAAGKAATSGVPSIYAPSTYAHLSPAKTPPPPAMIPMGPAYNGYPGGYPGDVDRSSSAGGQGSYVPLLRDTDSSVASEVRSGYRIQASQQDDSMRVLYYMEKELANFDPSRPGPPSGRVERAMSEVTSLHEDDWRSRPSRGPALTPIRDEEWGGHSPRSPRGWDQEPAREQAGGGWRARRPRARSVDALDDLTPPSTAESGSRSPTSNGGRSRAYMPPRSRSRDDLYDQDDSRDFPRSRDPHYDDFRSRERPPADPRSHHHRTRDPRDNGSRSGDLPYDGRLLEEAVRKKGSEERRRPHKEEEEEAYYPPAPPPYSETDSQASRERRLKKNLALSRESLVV
inactive: [1] 0.107 | filanesib 0.116 | zotarolimus -0.011 | idasanutlin -0.022 | alisertib -0.122 | [2] 0.027 | gefitinib 0.021 | [3] 0.033 | lapatinib -0.056 | pictilisib 0.121 | [4] 0.08 | crizotinib 0.043 | [5] 0.009 | [6] -0.025 | duvelisib 0.061 | gandotinib -0.012 | tozasertib -0.044 | [7] -0.031 | doramapimod 0.04 | ispinesib 0.027

IGF2R (UniProt P11717)
active: crizotinib -0.871
inactive: [1] 0.041 | filanesib 0.007 | zotarolimus -0.014 | idasanutlin -0.012 | alisertib -0.058 | [2] -0.065 | gefitinib -0.003 | [3] 0 | lapatinib 0.015 | pictilisib 0.002 | [4] 0.031 | [5] -0.035 | [6] -0.035 | duvelisib 0.048 | gandotinib 0.017 | tozasertib 0.025 | [7] 0.019 | doramapimod -0.01 | ispinesib -0.115

KCT2 (UniProt Q8NC54)
inactive: [1] -0.015 | filanesib -0.036 | zotarolimus -0.044 | idasanutlin -0.029 | alisertib -0.074 | [2] 0.021 | gefitinib 0.032 | [3] 0.039 | lapatinib -0.002 | pictilisib 0.023 | [4] 0 | crizotinib -0.186 | [5] 0.074 | [6] -0.04 | duvelisib 0.064 | gandotinib 0.038 | tozasertib 0.033 | [7] 0.054 | doramapimod 0.091 | ispinesib -0.118

From the supplement of paper PMC10849652
